Inhibition data for twelve compounds are collected here from ChEMBL document CHEMBL3433997, “St. Jude Leishmania screening dataset” (2016).

Holding throughout (format): functional
Experiment [1] addresses Solute carrier family 2, facilitated glucose transporter member 1 (Homo sapiens) (UniProt P11166). The experiment in a line: ST_JUDE_LEISH: Cytotoxicity at 2uM final concentration against transgenic Leishmania Mexicana promastigotes LmGLUT1 that are glucose transport deficient and complemented with the human glucose transporter GLUT1. Activity is measured by DNA content using SYBR green in vitro.

The target in experiment [2] is Hexose transporter 1 (Plasmodium falciparum) (UniProt O97467). The experiment in a line: ST_JUDE_LEISH: Cytotoxicity at 2uM final concentration against transgenic Leishmania Mexicana promastigotes LmPfHT that are glucose transport deficient and complemented with the Plasmodium falciparum hexose transporter. Activity is measured by DNA content using SYBR green in vitro.

The target of experiment [3] is Glucose transporter (Leishmania mexicana) (UniProt O61059). The experiment in a line: ST_JUDE_LEISH: Cytotoxicity at 2uM final concentration against transgenic Leishmania Mexicana promastigotes LmGT2 that are glucose transport deficient and complemented with the L. Mexicana glucose transporter 2. Activity is measured by DNA content using SYBR green in vitro.

Chain of Solute carrier family 2, facilitated glucose transporter member 1 (Homo sapiens) (P11166 whole entry): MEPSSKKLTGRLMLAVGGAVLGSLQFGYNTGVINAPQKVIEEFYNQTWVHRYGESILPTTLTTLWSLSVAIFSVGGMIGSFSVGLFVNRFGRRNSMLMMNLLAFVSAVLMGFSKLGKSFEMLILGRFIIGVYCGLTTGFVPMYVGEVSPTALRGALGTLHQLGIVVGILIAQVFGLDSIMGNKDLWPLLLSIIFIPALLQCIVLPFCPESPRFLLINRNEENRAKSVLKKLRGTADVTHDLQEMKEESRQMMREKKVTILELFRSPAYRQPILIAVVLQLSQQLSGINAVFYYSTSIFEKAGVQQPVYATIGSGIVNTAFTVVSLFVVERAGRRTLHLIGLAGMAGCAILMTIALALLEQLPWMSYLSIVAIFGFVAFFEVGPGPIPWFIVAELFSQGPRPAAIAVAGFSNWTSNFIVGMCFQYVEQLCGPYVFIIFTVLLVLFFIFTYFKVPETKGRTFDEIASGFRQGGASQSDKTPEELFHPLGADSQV

Take `Cc1cccc2nc(-c3cccc(-c4ccc(CNCc5cnn(-c6ccccc6)n5)cc4)c3)[nH]c12`: the results for the inhibition in experiment [1], in experiment [2] and in experiment [3] were 0.18%, 2.02% and 0.22%, respectively.

With `CCCc1ccc(S(=O)(=O)NC2CCN(c3ccnc(Nc4ccc(F)cc4)n3)C2)cc1` (stereo unspecified), the inhibition in experiment [1] came out at 0.73%; in experiment [2] it was 0.26%; in experiment [3], 1.48%.

Regarding `CN1CCC(N2CCN(Cc3cccc(-c4cccc(-c5nc6ccccc6[nH]5)c4)c3)CC2)CC1`, the inhibition was -4.87% in experiment [1], 0.09% in experiment [2] and -3.95% in experiment [3].

On to `OCC1CCN(Cc2ccc(-c3ccc(-c4nc5cc(F)ccc5[nH]4)cc3)cc2)CC1`, for which the inhibition was determined as 6.63% in experiment [1], 4.55% in experiment [2] and 4.78% in experiment [3].

Regarding `O=c1ccc2ccc(O)c(O)c2o1`, the inhibition turned out to be 7.05% in experiment [1], 5% in experiment [2] and 4.39% in experiment [3].

With `COCCNCc1ncsc1-c1ccc2c(Nc3cc(O)c(Cl)cc3F)ccnc2c1`, the inhibition was found to be 3.19% in experiment [1], 3.29% in experiment [2] and 1.41% in experiment [3].

Take `COc1ccc(N2CCN(CCCN3CCN(C(=O)c4ccc(/C=C/c5ccc(Cl)c(Cl)c5)cc4)CC3)CC2)c(OC)c1`: the inhibition in experiment [1] was 6.35%; in experiment [2], 6.21%; in experiment [3], 5.56%.

Take `CC(C)NCc1ccc(-c2ccc(NS(=O)(=O)c3cccc4cccnc34)cc2)cc1`: the inhibition in experiment [1] is 16.1%; in experiment [2], 14.5%; in experiment [3], 12.7%.

`COc1ccc(NC(=O)/C=C/c2ccccc2Cl)cc1OCCN1CCC(NCc2cccnc2)CC1`: the inhibition in experiment [1] amounted to 3.65%; in experiment [2], 2.5%; in experiment [3], 1.91%.

For the compound `CCn1c2c(c(=N)c3ccccc31)CCC2`, the inhibition was -0.78% in experiment [1], -2.72% in experiment [2] and -1.61% in experiment [3].

As for `N#Cc1ccc2c(c1)CCN(CCC1CCC(Nc3ncnc4ccccc34)CC1)C2` (stereo unspecified), the values for the inhibition in experiment [1], in experiment [2] and in experiment [3] were 10.7%, 3.96% and 4.21%, respectively.

For the compound `O=C(Cc1ccc(-n2cnnn2)cc1)N(Cc1cncn1Cc1cccc(C(F)(F)F)c1)CC1CC1`, the inhibition in experiment [1] is -1.26%; in experiment [2] it was -1.38%; in experiment [3] it was 1.66%.
